Rows were chosen to be rich in hits. Some 4% of all compounds tested hit in one or more screens of this group.
ADAM17 inh = ADAM17 inhibition, QFRET primary screen; P78536; recombinant ADAM17, EDANS/DABCYL FRET peptide cleavage; inhibition, % at 6.95 µM; 370,000 compounds, 0.83% hits;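 active means inhibition above the mean of compounds lying between control limits plus 3 SD, set per campaign, cut at about 8.5% in these data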;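 further: 0% = DMSO-only wells as the low control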
ADAM10 inh = ADAM10 inhibition, QFRET primary screen; O14672; inhibition, % at 7 µM; recombinant ADAM10, EDANS/DABCYL FRET peptide cleavage, 3 h; 370,000 compounds, 0.62% hits;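 active means inhibition above a per-campaign cutoff equal to the mean of compounds falling between control-based bounds plus 3 SD, cut at about 20% in these data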;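 further: 0% = DMSO wells while the 100% control is not disclosed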
NR3A LBD binder = modulators (binders) of human NR3A ligand-binding domain; Tm shift relative to glycine control, % at 25 µM; NR3A LBD differential scanning fluorimetry, Tm shift; 0% = protein alone, 100% = glycine-bound protein; 340,000 compounds, 2.5% hits;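 active means melting temperature shift of at least 10% of the positive control shift, at one fixed dose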
aDG glyco up = increases alpha dystroglycan glycosylation. Pro5-aDG cells, alpha-DG glycosylation AlphaScreen (IIH6); 0% Pro5, 100% B10-LARGE cell signal. activation, % at 10 µM. 360,000 compounds, 0.22% hits. AID 624168;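 active means activation of at least 8% versus controls, or a plate z-score of at least 8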;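 further: Pro5 are CHO cells carrying HIG-tagged alpha-DG that lacks glycosylation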
FAS-TE inh = blocks the thioesterase domain of human fatty acid synthase; inhibition, % at 15 µM; recombinant FAS-TE, OMFH fluorogenic substrate, fluorescence endpoint; P49327; 360,000 compounds, 0.67% hits;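 active means compounds whose normalised, plate-corrected inhibition of enzyme fluorescence in the single-dose primary screen is 50% or more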;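 further: 0% = DMSO with enzyme and 100% = substrate without enzyme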
Target sequence (P49327 whole entry, looked up, the tested form may be a part): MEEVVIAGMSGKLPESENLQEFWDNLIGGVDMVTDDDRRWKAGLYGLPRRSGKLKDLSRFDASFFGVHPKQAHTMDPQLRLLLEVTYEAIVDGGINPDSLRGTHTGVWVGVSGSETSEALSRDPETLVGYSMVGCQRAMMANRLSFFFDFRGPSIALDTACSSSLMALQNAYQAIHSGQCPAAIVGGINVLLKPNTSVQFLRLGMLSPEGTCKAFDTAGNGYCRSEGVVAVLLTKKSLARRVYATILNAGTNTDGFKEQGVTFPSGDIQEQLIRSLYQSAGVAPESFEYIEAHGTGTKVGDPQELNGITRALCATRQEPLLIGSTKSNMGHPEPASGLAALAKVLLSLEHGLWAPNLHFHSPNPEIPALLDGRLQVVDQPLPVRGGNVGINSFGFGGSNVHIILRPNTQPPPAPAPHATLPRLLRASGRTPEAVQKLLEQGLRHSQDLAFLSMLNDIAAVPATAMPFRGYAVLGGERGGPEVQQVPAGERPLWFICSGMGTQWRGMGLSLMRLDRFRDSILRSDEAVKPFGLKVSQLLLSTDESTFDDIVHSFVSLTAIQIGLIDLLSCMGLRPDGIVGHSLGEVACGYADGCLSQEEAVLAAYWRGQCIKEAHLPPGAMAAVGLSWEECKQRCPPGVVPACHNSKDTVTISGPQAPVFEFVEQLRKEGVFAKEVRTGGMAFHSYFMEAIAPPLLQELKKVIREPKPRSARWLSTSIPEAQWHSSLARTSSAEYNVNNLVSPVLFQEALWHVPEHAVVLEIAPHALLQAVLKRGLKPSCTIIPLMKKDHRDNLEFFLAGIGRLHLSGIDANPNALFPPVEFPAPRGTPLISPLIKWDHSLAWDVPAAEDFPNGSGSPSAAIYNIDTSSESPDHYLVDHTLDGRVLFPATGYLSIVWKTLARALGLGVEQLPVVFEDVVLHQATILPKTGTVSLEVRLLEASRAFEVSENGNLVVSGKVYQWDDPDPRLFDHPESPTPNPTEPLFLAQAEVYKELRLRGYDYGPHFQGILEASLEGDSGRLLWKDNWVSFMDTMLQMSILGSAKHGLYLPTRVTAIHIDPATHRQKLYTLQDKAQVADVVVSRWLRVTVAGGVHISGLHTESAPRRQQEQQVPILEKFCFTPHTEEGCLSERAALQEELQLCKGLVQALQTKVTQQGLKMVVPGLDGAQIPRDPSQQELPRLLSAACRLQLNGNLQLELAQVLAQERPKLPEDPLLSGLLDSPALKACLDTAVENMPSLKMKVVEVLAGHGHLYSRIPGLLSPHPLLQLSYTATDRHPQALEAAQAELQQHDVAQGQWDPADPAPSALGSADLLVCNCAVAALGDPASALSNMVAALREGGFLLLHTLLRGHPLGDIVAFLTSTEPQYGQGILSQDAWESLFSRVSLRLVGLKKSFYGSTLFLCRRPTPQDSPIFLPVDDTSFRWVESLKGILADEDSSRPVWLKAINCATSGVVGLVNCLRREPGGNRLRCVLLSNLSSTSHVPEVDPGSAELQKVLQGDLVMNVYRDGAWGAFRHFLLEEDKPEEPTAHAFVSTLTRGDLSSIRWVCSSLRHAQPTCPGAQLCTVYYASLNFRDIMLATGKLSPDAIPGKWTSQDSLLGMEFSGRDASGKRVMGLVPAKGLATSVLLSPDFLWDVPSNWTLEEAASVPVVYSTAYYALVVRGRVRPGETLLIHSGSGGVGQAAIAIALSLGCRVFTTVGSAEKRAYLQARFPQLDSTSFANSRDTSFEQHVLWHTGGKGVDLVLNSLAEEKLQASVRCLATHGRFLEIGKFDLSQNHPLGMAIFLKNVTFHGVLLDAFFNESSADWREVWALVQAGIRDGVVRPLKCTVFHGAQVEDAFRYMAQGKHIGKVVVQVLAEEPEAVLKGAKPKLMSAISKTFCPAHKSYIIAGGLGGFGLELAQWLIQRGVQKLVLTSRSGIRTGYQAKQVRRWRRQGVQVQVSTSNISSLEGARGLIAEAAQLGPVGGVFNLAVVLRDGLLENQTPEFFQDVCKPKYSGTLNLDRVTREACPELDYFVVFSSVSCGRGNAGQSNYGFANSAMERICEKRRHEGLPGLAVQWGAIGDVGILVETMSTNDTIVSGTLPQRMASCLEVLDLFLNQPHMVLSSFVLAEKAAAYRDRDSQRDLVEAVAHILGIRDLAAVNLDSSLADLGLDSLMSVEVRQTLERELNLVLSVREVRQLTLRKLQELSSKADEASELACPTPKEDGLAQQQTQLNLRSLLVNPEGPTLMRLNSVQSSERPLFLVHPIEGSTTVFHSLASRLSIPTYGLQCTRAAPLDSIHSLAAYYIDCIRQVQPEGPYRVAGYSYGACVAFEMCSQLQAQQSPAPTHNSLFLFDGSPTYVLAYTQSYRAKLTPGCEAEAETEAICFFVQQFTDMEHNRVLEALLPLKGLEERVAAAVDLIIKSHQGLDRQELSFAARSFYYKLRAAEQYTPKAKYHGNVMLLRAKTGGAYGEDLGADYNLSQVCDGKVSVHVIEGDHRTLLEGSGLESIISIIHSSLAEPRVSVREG
* = called active by the depositor; i = inactive; . = not tested or not shown.

SMILES	ADAM17 inh	ADAM10 inh	NR3A LBD binder	aDG glyco up	FAS-TE inh
O=C(Nc1cccc(F)c1)Nc1ccc2c(c1)C(=O)OC2	-2.0	3.7	13.7*	0.1	5.0
Clc1ccc(/C=C/c2nc3ccccc3[nH]2)c(Cl)c1	i	i	17.1*	0.3	12.0
O=C(O)c1cccc(NC(=S)NC(=O)c2ccncc2)c1	0.7	-4.0	0.7	0.3	-4.4
Cc1ccc(CNC(=O)C(=O)NCC2CCCO2)cc1 (configuration not stated)	-0.8	11.1	15.6*	0.2	-10.7
COc1ccc(N2CCN(C(=O)Cc3ccc(Br)cc3)CC2)cc1	-2.4	1.1	-0.9	0.0	8.2
COc1ccccc1NC(=O)Nc1nc(CC(=O)Nc2ccc(F)c(F)c2)cs1	-0.5	1.5	33.9*	0.3	20.1
COc1cc(OC)c(CN2CCc3c([nH]c4ccccc34)C2)cc1Br	-4.6	-5.1	-4.2	0.0	-9.3
COc1ccc2c(c1)OC[C@H]1[C@@H]2N2C(=O)CNC(=O)[C@@]2(C)[C@H]1c1ccccc1	-4.2	-2.4	-3.1	0.0	-6.8
Clc1ccc(/C=C/c2nc3ccccc3[nH]2)cc1	-374.2	i	12.9*	0.5	9.3
CC(C)c1ccc(NC(=O)COC(=O)[C@H](CCC(N)=O)NC(=O)c2ccc(F)cc2)cc1	-0.2	-0.4	-0.6	0.1	9.2
CCOC(=O)C1(CCc2ccccc2)CCN(C(=O)[C@@H]2C[C@@H](C)NC(=S)N2)CC1	-3.2	0.7	0.1	0.3	0.1
COc1ccc(OC)c2c(C)c(C)[nH]c12	-1.9	-3.3	10.3*	-0.1	-2.0
CC(=O)Nc1ccc(S(=O)(=O)Nc2nc3ccccc3nc2Nc2ccc(C(=O)O)c(O)c2)cc1	-7.2	-29.7	24.2*	-0.2	-5.3
O=C(CSc1nnc(NC(=O)c2ccc(F)cc2)s1)NCc1ccco1	-11.1	-15.4	-1.0	-0.1	-3.5
CC1CCCCC1NC(=O)COn1nnc2ccc(Cl)cc21 (configuration not stated)	1.1	6.4	0.0	-0.1	-2.4
Cc1ccc(C(=O)NCCc2c[nH]c3ccccc23)s1	-0.8	0.0	27.1*	0.2	-2.0
COc1ccc([C@H]2[C@H](C(=O)OC(C)(C)C)N3N=Cc4ccccc4C3C23C(=O)c2ccccc2C3=O)cc1OC (some centres not stated)	.	.	-10.7	9.9*	4.1
Cc1ccc(NC(=O)CN(C)C(=O)c2ccc(NC(=O)CC3SC(N4CCCC4)=NC3=O)cc2)cc1 (configuration not stated)	-0.6	5.6	0.9	0.0	-3.8
Clc1cccc(N/N=C/c2ccc(N3CCOCC3)s2)c1	-0.1	0.8	19.2*	-0.4	44.8
Cc1cc2c(cc1C)CSC(c1c(O)ccc3ccccc13)SC2	-3.7	-3.6	27.0*	-0.2	39.4
COc1cc(NC(=O)c2ccc(-c3cccc(F)c3)o2)ccc1NC(=O)c1ccccc1Cl	-3.5	1.8	23.2*	0.7	25.4
O=C(Nc1ccccc1)c1cc2ccccc2o1	-3.3	5.5	-13.6	-0.1	-0.2
COc1ccc(S(=O)(=O)NCc2ccccc2Cl)cc1OC	0.3	7.6	-0.1	0.4	-1.4
Cc1cccc(NC(=O)CN(C)S(=O)(=O)c2ccc3c(c2)n(C)c(=O)c(=O)n3C)c1C	-4.4	-8.2	13.4*	0.2	0.9
CCOc1ccc(OCC)c(NC(=O)CN2CCN(c3cccc(C)c3C)CC2)c1	-2.8	-2.3	10.6*	0.7	32.7
SMILES	ADAM17 inh	ADAM10 inh	NR3A LBD binder	aDG glyco up	FAS-TE inh
N#Cc1c(NC(=O)CCN2C(=O)c3ccccc3C2=O)oc(-c2ccccc2)c1-c1ccccc1	-7.1	-5.8	-1.6	-0.1	-0.3
Cc1[nH]c2ccccc2c1N=Nc1ccc(F)cc1	-2.9	10.2	24.6*	-0.4	36.4
O=C(CCNC(=O)c1ccc(Cl)cc1)Nc1cccc(S(=O)(=O)N2CCCCCC2)c1	3.1	7.2	28.6*	0.3	15.1
Cc1ccc([N+](=O)[O-])cc1NC(=S)NC(=O)C(C)(C)C	3.7	5.5	-4.2	0.1	10.0
O=S(=O)(Nc1nc2ccccc2nc1N1CCN(c2ccccc2F)CC1)c1ccc(Cl)cc1	-4.2	-0.2	21.2*	0.1	27.5
CCNC(=S)Nc1cccc(NC(=O)c2ccccc2O)c1	-88.1	-201.5	11.0*	-0.1	-6.6
COc1ccc(CC2(C)OC(c3ccc(Cl)cc3)=NN2C(C)=O)cc1 (configuration not stated)	-17.3	-46.5	13.4*	0.1	26.1
COc1cccc(NC(=O)CN(C)C(=O)c2cccnc2Nc2cccc(C(F)(F)F)c2)c1	.	.	35.4*	0.0	37.5
CCn1cc(CN2CCN(Cc3cccc(OC)c3)C(CCO)C2)c(C)n1 (configuration not stated)	-1.9	6.0	0.5	-0.3	-11.0
CC(C)=CCN1CCN(Cc2cccc3nonc23)CC1CCO (configuration not stated)	1.3	3.4	-0.6	-0.3	-3.4
Cc1ccccc1NC(=O)Nc1cccs1	-4.0	2.6	-13.3	0.1	-1.0
CCOC(=O)C1CCN(c2c(C(=O)c3ccccc3)cnc3ccc(CC)cc23)CC1	0.4	-0.8	2.1	0.3	16.4
Cc1nc(N)c(C#N)c(-c2cccnc2)c1C	-14.7	-55.8	-0.6	-0.1	-6.9
COC(=O)c1sc(=S)n(-c2cc(F)ccc2F)c1N	-3.3	2.4	2.2	-0.2	-3.5
CCOC(=O)N1CCN(C(=O)C2CCCN(S(=O)(=O)c3ccc(OCC)cc3)C2)CC1 (configuration not stated)	-2.0	-4.9	13.4*	0.4	-3.7
CCCc1nc2ccccc2c(C(=O)N(CC)CC(=O)NCc2cccs2)c1CC	3.4	0.4	1.7	-0.4	-2.0
O=C(NCCc1ccccc1)c1ccc(-n2cnnn2)cc1	-3.6	-4.4	-0.8	-0.1	0.9
Nc1nc(N)nc(-c2ccc(Oc3ccccc3)cc2)n1	-0.2	-8.8	-0.1	-0.2	-1.5
CCOc1ccc(-c2c(C(=O)N/N=C/c3ccc(O)cc3)nnn2-c2nonc2N)cc1	-0.7	5.3	8.4	-0.1	-3.7
O=C(COC(=O)c1ccc2[nH]c3c(c2c1)CCCC3)Nc1ccccc1	-11.7	-76.5	21.6*	1.7	18.5
CN1CCN(C2CN(Cc3ccc([N+](=O)[O-])cc3)S(=O)(=O)C2)CC1 (configuration not stated)	1.4	-4.0	.	0.0	-5.6
CCOc1ccc(NC(=O)COC(=O)CCCc2c[nH]c3ccccc23)cc1	6.7	8.7	27.6*	-0.2	14.5
COc1ccc(-n2nc(C(=O)NCC(=O)NC(C)C)c3ccccc3c2=O)c(OC)c1	-4.5	7.4	-4.7	0.0	-3.8
COC(=O)[C@H](CCSC)NC(=O)Cn1cnc2c(OCc3ccccc3)ncnc21	1.1	-4.6	1.2	-0.2	-6.4
Cc1cc(C)cc(N(CC(=O)NCc2ccc(F)cc2)C(=O)c2snc(C(N)=O)c2N)c1	-23.2	-148.9	11.4*	0.2	0.7

Screening data: PubChem BioAssay, several laboratories
